A selection: hits, their analogues and other compounds. The true share with any hit is near 17%.
HT1080 IDH1KD tx: HT-1080 IDH1 knockdown cell toxicity (counter line) | HT-1080 IDH1 knockdown viability, ATP luminescence, 48 h | Potency, µM (doses to about 46.1 µM), for the others: at the highest dose activity, negative = toxicity, actives largely listed as cytotoxic | actives 2% (n = 360,000) | AID 686971;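 note: 0% = DMSO wells and -100% = cell-free medium wells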
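In this qHTS, HT-1080 cells depleted of IDH1 are exposed for 48 h at 37 °C to compound titrations. Toxicity is scored from CellTiter-Glo luminescence, with DMSO as full viability and medium alone as none.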
HepG2 viability: kills HepG2 cells in TGF-b inhibitor counter-screen | actives 0.76% (n = 410,000) | Potency, µM (titrated, usually from 46.1 µM), inactives show top-dose activity change, negative = cytotoxicity, hits mostly cytotoxic | HepG2 CAGA-GFP viability, ATP luminescence, 18 h | AID 588856
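HepG2 CAGA-GFP cells (1000/well, DMEM with 1% FBS) received compound, then TGF-beta at 500 pg/mL final, and were incubated 18 hours at 37 degrees C. Viability was read by CellTiter-Glo luminescence. Media-only wells were set as complete cell-killing and DMSO as no toxicity.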
TDP1 cell noCPT: qHTS for Inhibitors of human tyrosyl-DNA phosphodiesterase 1 (TDP1): qHTS in cells in absence of CPT; DT40 Tdp1-/- hTDP1 cells, no CPT, ATP luminescence, 48 h; Potency, µM (top dose mostly 46.2 µM), for the others: top-dose activity change, negative = growth inhibition, actives largely listed as inhibitors; actives 15% (n = 420,000); AID 686978, 2013; note: % is set by controls: 0 for no effect and ±100 for the full control effect; nearly all actives have a fitted effect of over 55% in size
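DT40 Tdp1-/-;hTDP1 cells, no CPT (DMSO vehicle only), 400 cells/well; compounds pin-transferred; ≥48 hr, 37 °C; CellTiter-Glo 30 min RT dark, luminescence read.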
TGFb SMAD3 inh: blocks TGF-b signaling; HepG2 CAGA-GFP TGF-b/SMAD3 reporter, GFP fluorescence, 18 h; TGF-beta stimulated, 500 pg/mL final; Potency, µM (titrated, usually from 46.1 µM), without a hit: top-dose activity, negative = inhibition, actives largely listed as inhibitors; actives 1.2% (n = 410,000); note: % is set by controls: 0 for no effect and ±100 for the full control effect; nearly all actives have a fitted effect of over 65% in size
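HEPG2 CAGA-GFP cells (1000/well, DMEM with 1% FBS) were pre-incubated 2 h at 37 degrees C, given compound by pin tool, then stimulated with TGF-beta at 500 pg/mL final for 18 h before per-cell GFP fluorescence imaging.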
DT40 TDP1 CPT: DT40-hTDP1 cell growth loss with CPT. chicken DT40 Tdp1-/-;hTDP1 cells + 20 nM CPT, ATP luminescence, 48 h. Potency, µM (highest dose often 46.2 µM), for the others: at the top dose activity change, negative = growth inhibition, hits mostly inhibitors. actives 12% (n = 420,000); note: % is set by controls: 0 for no effect and ±100 for the full control effect; nearly all actives have a fitted effect of over 55% in size
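Chicken DT40 Tdp1-/- cells stably complemented with human TDP1 were seeded at 400 cells/well in medium containing 20 nM camptothecin, exposed to pin-transferred compounds, and grown at 37 °C for at least 48 hr. Viability was read as ATP luminescence.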
HT1080NT lethal: kills 2HG-producing HT-1080-NT fibrosarcoma cells; HT-1080-NT fibrosarcoma viability, CellTiter-Glo ATP luminescence, 48 h; Potency, µM (doses to about 46.1 µM), without a hit: at the top dose activity, negative = less viability, hits mostly cytotoxic; actives 1.6% (n = 360,000); AID 686970;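 note: NT is the 2HG producing partner of a matched IDH1 knockdown line; 0% = DMSO-treated cells and -100% = media-only wells without cells; nearly all actives have a fitted effect of over 55% in size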
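HT-1080-NT; 750 cells/well; 5% FBS RPMI; 48 h compound, 37 degrees C; CellTiter-Glo luminescence; curve fitting and curve-class assignment.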
Starred values were filed as active, the others as inactive. Calls come from the whole dose curve; as a rule, active = well fitted curve in the direction sought with a large enough effect; inconclusive = small, poorly fitted or top-dose-only effect, or another doubt; inactive = no such curve, though single readings can be large; an effect the other way counts as inactive or inconclusive. Potency is the fitted concentration of half-maximal effect.

Results for COc1ccc(NC(=S)c2ccc(N(C)C)cc2)cc1 ?
HT1080 IDH1KD tx: 9%; HepG2 viability: 1%; TDP1 cell noCPT: -26%; TGFb SMAD3 inh: -2%; DT40 TDP1 CPT: inconclusive; HT1080NT lethal: 13%

How did O=S(=O)(NCCc1ccccc1)c1cccc2nsnc12 do in these assays?
HT1080 IDH1KD tx: 18%; HepG2 viability: -13%; TDP1 cell noCPT: -12%; TGFb SMAD3 inh: 4%; DT40 TDP1 CPT: -3%; HT1080NT lethal: 2%

Results for N#Cc1c(NC(=O)c2cccnc2)sc2c1CCC2 ?
HT1080 IDH1KD tx: 9.2µM*; HepG2 viability: 3%; TDP1 cell noCPT: inconclusive; TGFb SMAD3 inh: -17%; DT40 TDP1 CPT: 23µM*; HT1080NT lethal: 16µM*

Results for Clc1cccc(-c2nc3c4ccccc4ccn3c2Cc2ccsc2)c1 ?
HT1080 IDH1KD tx: -30%; HepG2 viability: -11%; TDP1 cell noCPT: inconclusive; TGFb SMAD3 inh: inconclusive; DT40 TDP1 CPT: inconclusive; HT1080NT lethal: -7%

Results for COc1ccc2nc3cc([N+](=O)[O-])ccc3c(NNc3ccc([N+](=O)[O-])cc3)c2c1 ?
HT1080 IDH1KD tx: -2%; HepG2 viability: 2%; TDP1 cell noCPT: 9.2µM*; TGFb SMAD3 inh: -8%; DT40 TDP1 CPT: 10µM*; HT1080NT lethal: -23%

Results for Cc1ccccc1N1CC(C(=O)Nc2ccc(S(=O)(=O)N3CCOCC3)cc2)CC1=O (stereo not drawn) ?
HT1080 IDH1KD tx: 5%; HepG2 viability: -2%; TDP1 cell noCPT: -14%; TGFb SMAD3 inh: -1%; DT40 TDP1 CPT: -7%; HT1080NT lethal: 1%

What do the screens show for `O=C(NCCc1ccc(F)cc1)c1ccncc1`?
HT1080 IDH1KD tx: -6%; HepG2 viability: -9%; TDP1 cell noCPT: 2%; TGFb SMAD3 inh: 3%; DT40 TDP1 CPT: inconclusive; HT1080NT lethal: -3%

What do the screens show for `O=C(NCCc1csc(-c2cccnc2)n1)c1ccc(Br)o1`?
HT1080 IDH1KD tx: 0%; HepG2 viability: 1%; TDP1 cell noCPT: 18µM*; TGFb SMAD3 inh: 8%; DT40 TDP1 CPT: inconclusive; HT1080NT lethal: 2%

How did C=CCn1c(SCC#N)nc2cc(Cl)ccc2c1=O do in these assays?
HepG2 viability: -15%; TDP1 cell noCPT: 13µM*; TGFb SMAD3 inh: -4%; DT40 TDP1 CPT: inconclusive

Results for COC(=O)N1CCC2(CC1)CCN(c1ccccn1)CC2 ?
TDP1 cell noCPT: -24%; DT40 TDP1 CPT: 18%

Results for CCOC(=O)C1=C[C@@H](CC)N(S(=O)(=O)c2ccccc2)[C@H]1c1ccccc1 ?
HT1080 IDH1KD tx: 0%; HepG2 viability: -6%; TDP1 cell noCPT: 18µM*; TGFb SMAD3 inh: inconclusive; DT40 TDP1 CPT: inconclusive; HT1080NT lethal: -1%

How did COc1cccc(C(=O)c2c(C)c(CCC#N)n3ccccc23)c1 do in these assays?
HT1080 IDH1KD tx: -8%; HepG2 viability: 6%; TDP1 cell noCPT: -10%; TGFb SMAD3 inh: -5%; DT40 TDP1 CPT: 17%; HT1080NT lethal: 1%

What do the screens show for `CCOC(=O)N1CCN(C(=O)CSc2nc3c([nH]c4ccccc43)c(=O)n2CC)CC1`?
HT1080 IDH1KD tx: -3%; HepG2 viability: -38%; TDP1 cell noCPT: 15µM*; TGFb SMAD3 inh: inconclusive; DT40 TDP1 CPT: inconclusive; HT1080NT lethal: 1%

Screening data (PubChem BioAssay)
